Source: PubChem (SRMLSC)
PMK inhibit = S. pneumoniae PMK inhibition; purified PMK, PK/LDH-coupled NADH absorbance 340 nm; AID 539; inhibition, % at 10 µM; 65,000 tested, 0.49% active;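 active means top-ranked compounds by inhibition in the single 10 µM screen, taking a fixed number of the strongest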
DPM-DC inhibit = blocks S. pneumoniae diphosphomevalonate decarboxylase | purified DPM-DC, PK/LDH coupled NADH fluorescence | calls only at 10 µM | 65,000 tested, 0.49% active | AID 556;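 active means the 320 compounds with the highest percent inhibition in the single-dose primary screen, excluding strongly autofluorescent ones, cut at about 32% in these data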;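 further: kinetic rate of NADH fluorescence loss reporting ADP formed by the decarboxylase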
NADH coupling = blocks coupling enzymes of NAD/NADH assays; coupled PK/LDH NADH assays, four targets; 65,000 tested, 0.02% active; IC50, µM (top dose mostly 10 µM);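 active means single-dose screening hits from any of four coupled enzyme assays that gave an IC50 when retested across doses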;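 further: the DPM-DC format reads NADH fluorescence rather than 340 nm absorbance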
A340 absorber = compounds absorbing at 340 nm | compound absorbance at 340 nm, fold over control | fold change at 10 µM | 65,000 tested, under 10 active;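 active means at 10 µM dose, initial 340 nm absorbance at least 2 fold that of control wells; inactive means change under 2 fold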;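 further: initial absorbance extrapolated from kinetic A340 decline of NADH oxidation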
MK inhibit = blocks S. pneumoniae mevalonate kinase; purified MK, PK/LDH-coupled NADH absorbance 340 nm; inhibition, % at 10 µM; 65,000 tested, 0.48% active;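 active means ranked among the strongest by inhibition in the single 10 µM screen, a fixed top-ranked set picked for dose follow-up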
Fluor 339 460 = intrinsic fluorescence of library compounds, ex339/em460 – biochemical, MLSMR library, data from DPM-DC assay, artefact control, profiling panel; fluorescence fold increase at 10 µM; AID 709; compound autofluorescence, ex339/em460 nm, NADH buffer; hits give high values; 1 = no-compound wells, NADH background; 65,000 tested, 5.5% active;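 active means at 10 µM, mean starting fluorescence two-fold or more over control wells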;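 further: signal is the first read of a kinetic run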
A number is an active result; – = inactive; · = not tested or not shown; + = active, no number. Compounds with a hit are over-represented: about 6.8% of the library has one in this group of screens.

SMILES	PMK inhibit	DPM-DC inhibit	NADH coupling	A340 absorber	MK inhibit	Fluor 339 460
CCCn1c(C)nc2c(c1=O)c1nc3ccccc3nc1n2-c1ccc2c(c1)OCCO2	–	+	–	–	–	2.6
O=C(CN(C(=O)CNS(=O)(=O)c1ccccc1)c1ccc2c(c1)OCCO2)NCc1ccco1	–	–	–	–	–	–
COc1c(Br)cc2c(C)c(C(=O)O)oc2c1Br	–	–	–	–	43	–
Cc1cnc(-c2nnc(N(C)C(=O)C3CCOC3)s2)cn1 (centres undefined)	–	–	–	–	–	2
O=C(COc1ccccc1)Nc1nnc(-c2ccccc2)o1	–	–	–	–	–	–
COc1ccccc1-c1cc(C(=O)NC(C)C)no1	–	–	–	–	–	–
CCCCCn1c2nc3ccccc3nc2c2c(=O)n(CC(C)C)cnc21	–	–	–	–	–	–
N#Cc1c(N2CCOCC2)nc(-c2ccco2)c2c1CCCC2	–	·	–	–	–	2.3
O=c1c(-c2ccc(Cl)cc2)coc2c(CN3CCOCC3)c(O)ccc12	–	·	–	–	–	2.2
CCN1CCN(C(=O)CCCCCn2c(=O)[nH]c3cc(C(=O)OC)ccc3c2=O)CC1	–	–	–	–	–	2.6
Cc1nc(NCc2ccco2)c(C#N)c2c1COC(C)(C)C2	–	–	–	–	–	2.7
CCOC(=O)N1CCN(C(=O)CCCn2nc(C)c3sc4ccccc4c3c2=O)CC1	–	–	–	–	–	–
CCOc1ccccc1NC(=O)c1nc[nH]c1C(=O)Nc1ccccc1OCC	–	·	–	–	–	5.2
CC(C)CCNC(=O)Cn1c(NCCC(C)C)nc2c1c(=O)n(C)c(=O)n2C	–	–	–	–	–	–
CCOC(=O)c1c(CN2CCCCC2)n(C)c2ccc(OC)c(S(=O)(=O)c3ccccc3)c12	–	–	–	–	–	–
O=C(NCc1ccco1)c1cnn2c(C(F)F)cc(-c3ccccc3)nc12	–	–	–	–	–	2.1
Cc1cccn2c(=O)c3cc(C(=O)NCc4cccnc4)c(=N)n(C(C)C)c3nc12	–	·	–	–	–	3.7
CC1=CC(C)(C)N=C(Nc2ccc(C)cc2)S1	–	–	–	–	–	–
CC(=O)Nc1ccc2nc(-c3ccccn3)[nH]c2c1	–	·	–	–	–	3.7
COc1cccc2[nH]c3c(N4CCC(C(N)=O)CC4)ncnc3c12	–	·	–	–	–	3.7
COc1ccc(-c2nc3cccc(C)n3c2NCc2ccco2)cc1OC	–	·	–	–	–	5.1
Cc1ccc2[nH]c(=O)c3cc(C(=O)N4CCN(C(=O)c5ccco5)CC4)sc3c2c1	–	·	–	–	–	2
COc1cc(C(=O)O)ccc1OC(C)=O	–	–	–	–	–	–
CCOc1ccc2nc3ccc4[nH]onc4c3c2c1	–	·	–	–	–	2.3
COc1cc2[nH]c3c(N4CCC(C(N)=O)CC4)ncnc3c2cc1OC	–	–	–	–	–	2.8
SMILES	PMK inhibit	DPM-DC inhibit	NADH coupling	A340 absorber	MK inhibit	Fluor 339 460
COc1ccc(C(=S)N2CCCC2)cc1C	–	–	–	–	–	–
O=C(c1ccccc1)N(CCN1CCOCC1)C1(C(=O)Nc2ccccc2)CCCCC1	–	–	–	–	–	–
CCOC(=O)c1nn(-c2ccccc2)c(C(=O)OCC)c1N	–	·	–	–	–	3.8
COC(=O)Cc1c(C)c2c(OCc3nn[nH]n3)cc(C)cc2oc1=O	–	·	–	–	–	3.8
CCOc1ccc2nc(-c3ccccc3)[nH]c2c1	–	·	–	–	–	4
N#Cc1sc2nc3c(c(-c4cccnc4)c2c1N)CCC3	–	–	–	–	–	–
CCOC(=O)C1CCN(S(=O)(=O)c2ccc(-c3nc4ccccc4s3)s2)CC1	–	–	–	–	–	2.2
CC(=O)c1cc2c(cc1NC(=O)CCc1ccccc1)OCO2	–	–	–	–	–	2.3
CCCCS(=O)(=O)Nc1ccc2ncn(C)c(=O)c2c1	–	·	–	–	–	3.5
COc1ccc(N2CCN(Cc3nc4c(c(=O)n(C)c(=O)n4C)n3Cc3ccccc3C)CC2)cc1	–	–	–	–	–	–
O=C(CN1C(=O)C2CC=CCC2C1=O)Nc1ccc(S(=O)(=O)NC2=NCCCCC2)cc1 (centres undefined)	–	–	–	–	–	–
NC(=O)c1cnn2c(C(F)(F)F)cc(-c3ccc(F)cc3)nc12	–	–	–	–	–	2.1
COc1ccc(-c2cc3nc(C)c(CCC(=O)NCc4ccco4)c(C)n3n2)c(OC)c1	–	–	–	–	–	2.2
CCNC(=O)Cc1ccc(NS(=O)(=O)c2ccc(F)cc2)cc1	–	–	–	–	–	–
COc1cc2c(=O)n(CCCN3CCOCC3)c(=S)[nH]c2c(OC)c1OC	–	–	–	–	–	–
COc1ccc(-c2cc(C(F)(F)F)n3nc(C(=O)N4CCCCC4)cc3n2)cc1	–	·	–	–	–	2.3
COc1cccc(OC)c1-c1nn2c(-c3cc(-c4ccccc4)n[nH]3)nnc2s1	26	–	46µM	–	–	–
O=C(NCc1ccco1)Nc1ccc(Br)cc1	–	–	–	–	–	–
CC(=O)Nc1ccc2oc(-c3ccccc3Br)nc2c1	–	–	–	–	–	2.2
Cc1sc2nc3n(c(=O)c2c1C)CCCS3	–	–	–	–	–	–
CCOC(=O)C(C)(C)C(=O)C(C)(C)C(O)c1ccccn1 (centres undefined)	–	–	–	–	–	–
CC1=C(C(=O)N2CCOCC2)C(c2ccccc2F)C2=C(CCCC2=O)N1 (centres undefined)	–	·	–	–	–	2.9
CCOC(=O)c1sc2nc(C)cc(C)c2c1N	–	·	–	–	–	2.4
CC(=O)Nc1ccc(C2NC(=O)c3ccccc3O2)cc1 (centres undefined)	–	–	–	–	–	–
FC(F)(F)c1cccc(-n2cccc2/C=N/n2cnnc2)c1	–	–	–	–	–	–
COc1ccc(-n2ncc3c(N4CCC(C(N)=O)CC4)ncnc32)cc1	–	–	–	–	–	–
CCOC(=O)N1CCN(C(=O)Cn2nc(-c3ccc(Cl)cc3)ccc2=O)CC1	25	–	–	–	–	–
CCOC(=O)CSc1nnc(CNC(=O)c2cccs2)n1-c1cc(C)ccc1C	–	–	–	–	–	–
Cc1ccc2cc(C#N)c(NCCNC(=O)C3CCC3)nc2c1C	–	–	–	–	–	3.1
COc1ccc(-c2nnc(Nc3nc4c(OC)cccc4s3)o2)cc1	–	–	–	–	–	–
